Measured values: PubChem BioAssay AID594 (National Center for Advancing Translational Sciences (NCATS), 2007)
Out of some 59,000 compounds screened, about 30 (0.05%) were called active. Cut-off read from the data, not from the text of the source: active = max dye-equivalent concentration above about 11 nM; inconclusive = between about 1.1 nM and that limit; inactive = weaker than that. Many of the other results were omitted from the sample, so actives are more common in it than they were.

assay: qHTS Assay for Spectroscopic Profiling in Rhodamine Spectral Region; conditions: Rhodamine-region fluorescence, 547/598 nm, Tris buffer
Description: NIH Molecular Libraries Screening Centers Network [MLSCN] NIH Chemical Genomics Center [NCGC] […] Occasionally, the artifactual effect may originate from the compound#s own spectral or other biophysical properties which generally tend to track its assay concentration. Pre-screening/profiling the library with respect to the compounds# spectral properties should help one exclude false positives early on. While the most informative fluorescent profiling data set is obtained by performing a full excitation and emission scan of each well by using a monochromator-based plate reader, such an approach is practical only on a very limited scale as scanning each well requires long time. An alternative approach, applied here, is to perform plate reader scans using selected excitation and emission wavelength pairs to generate a multidimensional relational database that correlates compound concentration and the respective relative fluorescence intensity at a given wavelength set. A standard curve of rhodamine present on each plate as six-point concentration series, was used to compute a normalized fluorescence response, termed dye-equivalent concentration, for each compound at each concentration.
NCGC Assay Protocol Summary: Buffer: 100 mM Tris buffer, pH 8.0 Dye standard plate: The wells in columns 1 through 4 of a Kalypsys polypropylene 1536-well compound plate were filled with standard solutions of fluorophore corresponding to the spectral region of interest. Solutions of rhodamine were placed in the following wells: E1, F1: 3 mM, E2, F2: 300 uM, E3, F3: 30 uM, E4, F4: zero (DMSO), G1, H1: 3 uM, G2, H2: […], G3, H3: 300 nM, G4, H4: zero (DMSO). Assay Steps: Six uL of buffer were dispensed to 1536-well Greiner black plates. Compounds and dye standards (23 nL) were transferred via Kalypsys PinTool. The plates were incubated for 15 min at room temperature, and then read on ViewLux (Perkin-Elmer) High-throughput CCD imager using 547 nm and 598 nm excitation and emission filter set. Keywords: NIH Roadmap, MLSCN, MLI, MLSMR, qHTS, NCGC, Rhodamine , Fluorescent Profiling.

Max dye-equivalent concentration, inactive:
O=C(c1cnccn1)N1CCC2(CCCN(Cc3ccccc3)C2)CC1
CCCCc1nccn1CCn1ccnc1CCCC
Cc1cc2nc(-c3ccc(NC(=O)c4cccnc4)cc3)oc2cc1C
CC1CC(c2ccccc2)n2nc(NC(=O)c3cccs3)nc2N1 (configuration not stated)
CN(C)c1ncc2nc(-c3ccc(F)cc3)c(=O)n(Cc3ccc(F)cc3)c2n1
O=C(CNS(=O)(=O)c1cccc(C(F)(F)F)c1)Nc1ccccc1F
Cc1noc(C)c1-c1cc(NCc2cccnc2)ncn1
COCCNC(=O)CN(C(=O)CCC(=O)Nc1cc(C)on1)c1ccc(C)cc1C
Cc1cc(=O)n2nc(N3CCCC3C(=O)NCCCN3CC(C)CC(C)C3)sc2n1 (configuration not stated)
Cc1ccccc1N1CC(c2nc3ccccc3[nH]2)CC1=O (configuration not stated)
COCCOC(=O)C1=C(C)Nc2nc(C)nn2C1c1ccccc1 (configuration not stated)
Cc1cc(=O)oc(C)c1C(=O)NC1CC(C)(C)NC(C)(C)C1
COc1ccc(S(=O)(=O)N2CCCC2)c(C)c1C
Cc1ccc(SCc2cc(=O)[nH]c(N3CCCCC3)n2)cc1
Cc1ccc(NC(=O)Cn2nc(C)c3ccccc3c2=O)c(C)c1
CCOc1ccc(CN(Cc2ccco2)C(c2cccs2)c2nnnn2C(C)(C)C)cc1 (configuration not stated)
COc1ccc(Cl)cc1S(=O)(=O)N1CCN(CC(=O)C(C)(C)C)CC1
CCOc1nc(-c2ccc(OC)cc2)ccc1-c1noc(-c2cc(OC)c(OC)c(OC)c2)n1
O=C(Nc1cccnc1)c1noc2c1CCCCC2
COc1cc(C2C(C(=O)c3sc(C)nc3C)=C(O)C(=O)N2CCN(C)C)cc(OC)c1OC (configuration not stated)
Nc1nc(N)c2[nH]c(CNc3ccc(C(=O)O)cc3)nc2n1
O=C(CN(CC1CCCO1)C(=O)CNS(=O)(=O)c1ccccc1)NCc1ccccc1 (configuration not stated)
